Assay outcomes as filed in PubChem BioAssay.
UGM FP inh = M. tuberculosis UGM enzyme inhibitors, primary screen, biochemical, fluorescence polarization, single point; inhibition, % at 10 µM; purified UGM, fluorescence polarization probe displacement; 320,000 tested, 0.06% active; in the data active = inhibition above about 10%, passing the limit was not always enough
Rv3671c protease = Rv3671c serine protease inhibitors, primary screen, biochemical, fluorescence polarization, M. tuberculosis H37Rv | AID 2606, 2010 | inhibition, % at 5.96 µM | 320,000 tested, 0.048% active | P9WHR9; in the data active = inhibition above about 38%;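 also: extracellular domain of Rv3671c used as enzyme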
Target sequence (P9WHR9 whole entry, looked up, the tested form may be a part): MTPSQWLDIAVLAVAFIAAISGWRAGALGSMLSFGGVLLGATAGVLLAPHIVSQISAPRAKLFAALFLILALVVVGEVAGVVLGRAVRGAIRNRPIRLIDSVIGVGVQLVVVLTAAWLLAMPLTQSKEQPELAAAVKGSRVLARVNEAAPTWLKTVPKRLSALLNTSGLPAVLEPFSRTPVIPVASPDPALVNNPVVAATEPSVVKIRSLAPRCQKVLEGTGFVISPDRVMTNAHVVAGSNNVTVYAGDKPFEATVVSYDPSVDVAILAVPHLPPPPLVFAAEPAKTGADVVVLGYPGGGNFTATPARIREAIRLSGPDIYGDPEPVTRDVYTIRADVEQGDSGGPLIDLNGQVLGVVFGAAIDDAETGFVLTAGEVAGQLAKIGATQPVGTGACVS
Mtb betalactam = beta-lactam sensitization of Mtb H37Rv, H37Rv. M. tuberculosis H37Rv growth with meropenem, percent inhibition. inhibition, % at 25 µM. 330,000 tested, 0.27% active. AID 434955, 2010; call rule not given here;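 also: growth measured after seven days incubation then overnight dye step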
PriA SSB inh = inhibitors of Klebsiella pneumoniae PriA binding to SSB C-terminal tail, primary screen, biochemical, AlphaScreen. PriA–SSB C-terminal tail interaction (Klebsiella pneumoniae). AlphaScreen SSBct-PriA binding, biotinylated peptide. inhibition, % at 33 µM. 430,000 tested, 0.6% active. AID 1272365, 2023; in the data active = inhibition mostly above about 37%, no sharp cut-off; inactive = mostly below about 20%
Mtb FBA inh = Mtb FBA enzyme inhibitors, primary screen, biochemical, fluorescence, strain H37Rv | purified M. tuberculosis FBA, fluorescence read-out | inhibition, % at 1 µM | 360,000 tested, 2.3% active
GDH-TPI counter-1 = GDH-TPI coupling enzyme inhibitors, primary screen, artefact control for M. tuberculosis FBA inhibitor project, biochemical, absorbance, full deck | 360,000 tested, 1.2% active | AID 588335, 2011 | GDH-TPI coupled enzyme counterscreen, NADH absorbance | inhibition, % at 4.8 µM; in the data active = inhibition above about 30%
Mtb FBA confirm = M. tuberculosis aldolase blockers, biochemical, fluorescence, strain H37Rv, confirmation; purified M. tuberculosis FBA, fluorescence read-out; 5,600 tested, 78% active; inhibition, % at 1 µM; shares compounds with Mtb FBA inh
GDH-TPI counter-2 = GDH-TPI coupling enzyme inhibitors, artefact control for M. tuberculosis FBA inhibitor project, biochemical, fluorescence, high throughput; shares compounds with Mtb FBA inh; GDH-TPI coupled enzyme counterscreen; inhibition, % at 1 µM; 5,600 tested, 81% active; in the data active = inhibition above about 10%
GDH-TPI dose = GDH-TPI coupling enzyme inhibitors, dose response, artefact control for M. tuberculosis FBA inhibitor project, biochemical, fluorescence, IC50. AID 652145, 2013. shares compounds with Mtb FBA inh. GDH-TPI coupled enzyme assay, artifact counterscreen. 170 tested, 79% active. IC50, µM; call rule not given here
A number is an active result; i = inactive; nt = no result given; + = active, no number. Rows were chosen to be rich in hits. Some 3.2% of all compounds tested hit in one or more screens of this group. Rule as the data show it, unless noted: active = inhibition above about 27%; inactive = the rest.

SMILES	UGM FP inh	Rv3671c protease	Mtb betalactam	PriA SSB inh	Mtb FBA inh	GDH-TPI counter-1	Mtb FBA confirm	GDH-TPI counter-2	others
Cc1cccc(-c2nc(C#N)c(NCC3CCCO3)o2)c1 (stereo not drawn)	i	i	i	i	34	i	109	88
Cn1c(CNC(=O)c2ccccc2F)nnc1SCC(=O)Nc1nnc(C2CC2)s1	i	i	i	i	i	i	nt	nt
CCCN(CC(=O)Nc1ccc(Cl)cc1Cl)C(=O)/C=C/c1cc(OC)ccc1OC	i	i	i	i	28	i	i	i
CC(C)(C)c1ccc(NN=C(C#N)S(=O)(=O)C(C)(C)C)cc1	nt	nt	nt	i	nt	nt	nt	nt
CC1(C)COc2cc(NC(=O)c3c(F)cccc3F)ccc2NC1=O	nt	nt	nt	i	nt	nt	nt	nt
CCOC(=O)C1CCN(c2nc(C)cc(C)c2C#N)CC1	i	i	i	i	28.0	i	170.4	123.9
O=C(O)c1ccccc1Nc1ccnc(Cl)n1	i	i	i	i	28	i	+	144
CCOc1ccccc1-n1nnc2c(=O)n(Cc3nc(-c4cccc(C(F)(F)F)c4)no3)cnc21	nt	nt	nt	i	nt	nt	nt	nt
Cn1ccnc1SCC1CCN(C(=O)NCc2cccs2)CC1	nt	nt	nt	i	nt	nt	nt	nt
Oc1c(Br)cc(Br)c2cccnc12	nt	nt	nt	i	i	i	nt	nt
Nc1c2c(nc3ccccc13)N(c1ccccc1)CC2	i	i	i	i	i	i	nt	nt
CC(/C=C/c1ccccc1)=NNC(=O)C1CC1(C)c1ccccc1 (stereo not drawn)	nt	nt	nt	i	nt	nt	nt	nt
CC(C(=O)Nc1ccc(C#N)cc1)N(C)Cc1cccs1 (stereo not drawn)	i	i	i	i	77	i	50	40
S=c1[nH]c(-c2ccccc2)cn1/N=C/c1cccc2ccccc12	i	i	i	nt	32.8	i	i	i	GDH-TPI dose=i
Cn1ccc(C(=O)N/N=C/c2cccnc2)n1	i	i	i	nt	i	i	nt	nt
O=c1[nH]c(O)c(C=C2C=Nc3ccc(OCc4ccccc4)cc32)c(=O)[nH]1	nt	nt	nt	i	nt	nt	nt	nt
COc1cc(C(=O)NCC[C@H](O)C(C)(C)C)cc(OC)c1OC	nt	nt	nt	i	nt	nt	nt	nt
Cc1cc(NC(=O)CCCC(=O)NCc2cccs2)no1	i	i	i	i	57	i	88	62
Cc1ccc2nc(-c3ccc(S(=O)(=O)N4CCCCC4)cc3)cn2c1	i	i	i	i	53	i	45	39
O=C(O)C1CCN(C(=O)COc2ccc3c4c(c(=O)oc3c2)CCCC4)CC1	i	i	i	i	100.3	i	57.5	47.9
CCOC(=O)c1cnc2ccc(C)cn2c1=O	i	i	i	i	65	i	i	i
Cc1cc(-n2c(C)cc(C(=O)COc3ccc4ccc(=O)oc4c3)c2C)no1	i	i	i	i	28.3	i	59.8	59.1
FC(F)(F)c1cccc(-c2ccn3ncnc3n2)c1	i	i	i	i	33	i	i	i
Cc1nc2c(C(=O)N3CCOCC3)cnn2c(C)c1Cc1ccc(Cl)cc1	i	i	i	i	38	i	200	171
Cc1onc(-c2ccccc2Cl)c1C(=O)Nc1cnc(-n2cccn2)nc1	nt	nt	nt	i	nt	nt	nt	nt
SMILES	UGM FP inh	Rv3671c protease	Mtb betalactam	PriA SSB inh	Mtb FBA inh	GDH-TPI counter-1	Mtb FBA confirm	GDH-TPI counter-2	others
CCc1ccc(S(=O)(=O)/N=C2\C=C(Nc3ccc(C(=O)O)cc3)C(=O)c3ccccc32)cc1	i	i	i	nt	i	i	nt	nt
CN(C)c1ccc(-c2ccnc3c2CC(C)(C(=O)NCc2cccc(Cl)c2)O3)cc1 (stereo not drawn)	nt	nt	nt	nt	61.7	i	57.9	38.6
O=C(O)CCN1C(=O)C2C3C=CC(C3)C2C1=O (stereo not drawn)	i	i	i	i	i	i	nt	nt
COC(=O)C1=CN(c2cccc(Cl)c2)C=C(C(=O)OC)C1c1cccc(OC)c1	i	nt	i	i	54	i	111	94
O=C(CSc1ccc2nnc(-c3ccccc3)n2n1)NCc1ccco1	i	i	i	i	i	i	nt	nt
COc1ccc2nccc(C(N)=O)c2c1	i	i	i	i	49	i	43	28
O=C(/C=C/c1ccccc1Cl)c1cccnc1	i	i	i	i	i	i	nt	nt
O=C(COc1ccc2ccc(=O)oc2c1)Nc1ccc(N2CCCCC2)cc1	i	i	i	i	41	i	+	152
CC1=CN2C(=N)/C(=C/c3ccc([N+](=O)[O-])o3)C(=O)N=C2S1	i	i	i	i	i	i	nt	nt
CC(=O)CNc1ccc(S(=O)(=O)NN=Cc2ccccc2)cc1	nt	nt	nt	i	nt	nt	nt	nt
CCCCN(C)C(=O)Cn1nc(-c2ccc(Cl)cc2)ccc1=O	i	i	i	i	77.3	i	45.7	41.0
CCN1C(=O)[C@H]2[C@@H](c3ccc(-c4ccc(OC)cc4)c(OC)c3)N[C@@](C)(C(=O)OC)[C@H]2C1=O	i	i	i	i	35.2	i	39.3	43.2
CCCN1CCN(CCCNC(=O)c2cc3c(=O)[nH]c4ccc(C)cc4c3s2)CC1	i	i	i	i	52.6	i	90.7	92.8
O=C(c1ccc(Cl)c(S(=O)(=O)N2CCCCCC2)c1)N1CCCC(C(F)(F)F)C1 (stereo not drawn)	i	i	i	i	45	i	65	46
Fc1cccc2sc(Nc3nnc(-c4ccco4)o3)nc12	i	i	i	i	33	i	198	166
COc1ccccc1CNC(=O)C(=O)NCC1(O)CCc2ccccc2C1 (stereo not drawn)	nt	nt	nt	i	nt	nt	nt	nt
COCC(=O)NCCn1ncc2c(N3CCCC3)ncnc21	nt	nt	nt	i	nt	nt	nt	nt
Cc1cccn2c(=O)c(C=NCCO)c(NCc3ccco3)nc12	i	i	i	i	39	i	+	+
COc1cc2cc(C(=O)N(C)C3CCS(=O)(=O)C3)[nH]c2cc1OC (stereo not drawn)	i	i	i	i	31	i	i	i
CCNC(=O)N1CCC(S(=O)(=O)c2ccc(OC)cc2)CC1	nt	nt	nt	i	nt	nt	nt	nt
COc1ccc2sc(N(CCN3CCOCC3)C(=O)c3ccnn3C)nc2c1	nt	nt	nt	i	nt	nt	nt	nt
CCOc1ccc2oc(C(=O)OCC(=O)NCC3CCCO3)c(C)c2c1 (stereo not drawn)	nt	nt	nt	i	39.4	i	i	13.0
O=C(O)c1ccc(Nc2nc3ccccc3nc2NS(=O)(=O)c2ccc(F)cc2)cc1	i	i	i	i	46	33	+	156
